# Data from PubChem BioAssay (NCATS).
# Values joined by “and” are separate entries in the source; they are usually repeats but may differ in a detail not shown here. Identical values can stand only once. Inconclusive results are not listed. Active and inactive are the calls of the source. Unless noted, calls follow the shape of the dose curve; as a rule, active = well fitted curve in the direction sought with a large enough effect; inconclusive = small, poorly fitted or top-dose-only effect, or another doubt; inactive = no such curve, though single readings can be large; an effect the other way counts as inactive or inconclusive.
# How the values were obtained:
# [1] = biological target: T1, Hexokinase-4 (Homo sapiens) + Glucokinase regulatory protein (Homo sapiens) (UniProt P35557+Q14397); assay: qHTS assay for inhibitors of recombinant human GCK-GKRP interaction: ADP-Glo assay (AID 743206);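 also: plate controls were DMSO plus enzyme for no effect and no enzyme for full effect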
# Summary of the method: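 Pin-transferred compounds meet a 15 nM GST-GCK/15 nM FLAG-GKRP/2 uM S6P mix (dispense concentrations). ATP is then added to 0.4 mM final with 5 mM glucose, and the reaction runs 60 min at room temperature. ADP is quantified luminescently.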
# [2] = biological target: T1, Hexokinase-4 (Homo sapiens) + Glucokinase regulatory protein (Homo sapiens); assay: qHTS assay for inhibitors of recombinant human GCK-GKRP interaction: HTRF assay (AID 743207);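 also: 0% = DMSO with GCK present and -100% = DMSO wells lacking GCK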
# Summary of the method: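 HTRF read-out (ex 320 nm; 615/665 nm emission) after 60 min RT equilibration of 5 nM GST-GCK, 5 nM FLAG-GKRP, 2 uM S6P, compound and anti-FLAG/anti-GST detection antibodies; signal normalized between DMSO wells with and without GCK.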
# [3] = qHTS profiling for inhibitors of Plasmodium falciparum (3D7) proliferation (AID 743322; call rule not given here;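 also: infected erythrocytes exposed to compound for 72 h before lysis; 100% = DMSO vehicle wells and 0% = 0.29 µM artemisinin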); settings: P. falciparum 3D7 proliferation; at 28.7 µM (top of the series) unless noted
# Summary of the method: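 Parasite DNA was quantified by SYBR Green I fluorescence (ex 485, em 535 nm) after overnight lysis in saponin/Triton buffer at room temperature. Cultures at 0.3% parasitemia and 2.5% hematocrit were first exposed to compound for 72 h at 37 C; signals were normalised to artemisinin (0.29 uM) and vehicle wells.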
# [4] = qHTS profiling for inhibitors of Plasmodium falciparum (DD2) proliferation (AID 743323; call rule not given here); settings: lower = more inhibition; at 28.7 µM (top of the series) unless noted
# Summary of the method: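 P. falciparum Dd2-infected erythrocytes (0.3% parasitemia, 2.5% hematocrit) exposed 72 h at 37 C, 5% CO2. Lysis with SYBR Green, overnight at room temperature, fluorescence 485/535 nm; normalized to 0.29 uM artemisinin and DMSO.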
# [5] = qHTS profiling for inhibitors of Plasmodium falciparum (HB3) proliferation (AID 743324); settings: Plasmodium falciparum HB3 blood-stage proliferation; at 28.7 µM (top of the series) unless noted;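 also: 100% = DMSO vehicle wells and 0% = artemisinin-treated control wells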
# Summary of the method: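 SYBR Green fluorescence (485 ex/535 em) of lysed cultures, incubated overnight at room temperature in the dark, quantifies parasite DNA. Infected erythrocytes at 0.3% parasitemia and 2.5% hematocrit were exposed 72 h; values normalized to DMSO and 0.29 uM artemisinin controls.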
# [6] = qHTS Assay for Identifying Gametocytocidal Compounds (AID 743244); also: potency is read from the fitted curve at half-maximal effect;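 as to max response: % is scaled to controls: 0 for no effect and ±100 for the full control effect; actives lower the fluorescent signal which means gametocytes are killed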; settings: P. falciparum 3D7 stage III-V gametocytes, alamarBlue, 72 h; max response: stronger effect = lower value
# Summary of the method: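 Stage III-V P. falciparum 3D7 gametocytes, 20,000 per well, were exposed to compounds for 72 h at 37C, 5% CO2. AlamarBlue was then added for 24 h and viability was read as fluorescence at Ex 525/Em 598 nm.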
# [7] = qHTS assay for cell viability of HEK293 cells (AID 743288); settings: ATP luminescence (CellTiter-Glo), 18 h, stronger effect = lower value; also: % is scaled to controls: 0 for no effect and ±100 for the full control effect; nearly all actives have a fitted effect of over 50% in size
# Summary of the method: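 ATP luminescence (CellTiter-Glo) reports metabolically competent cell number after parental HEK293 cells, 2,000/well, were treated with DMSO-dissolved compounds for 18 h at 37 C; reagent incubation 30 min, room temperature.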
# [8] = qHTS assay for cell viability of the p53RE-bla HCT-116 cell line (AID 743292); also: % is scaled to controls: 0 for no effect and ±100 for the full control effect; nearly all actives have a fitted effect of over 55% in size
# Summary of the method: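 Quantitative high-throughput format: compounds in DMSO were pinned onto p53RE-bla HCT-116 cells (4,000/well) and incubated 16 h at 37 C. Total intracellular ATP, read by CellTiter-Glo luminescence, reflects viable cell number.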
# T1 sequence (P35557 whole entry, looked up): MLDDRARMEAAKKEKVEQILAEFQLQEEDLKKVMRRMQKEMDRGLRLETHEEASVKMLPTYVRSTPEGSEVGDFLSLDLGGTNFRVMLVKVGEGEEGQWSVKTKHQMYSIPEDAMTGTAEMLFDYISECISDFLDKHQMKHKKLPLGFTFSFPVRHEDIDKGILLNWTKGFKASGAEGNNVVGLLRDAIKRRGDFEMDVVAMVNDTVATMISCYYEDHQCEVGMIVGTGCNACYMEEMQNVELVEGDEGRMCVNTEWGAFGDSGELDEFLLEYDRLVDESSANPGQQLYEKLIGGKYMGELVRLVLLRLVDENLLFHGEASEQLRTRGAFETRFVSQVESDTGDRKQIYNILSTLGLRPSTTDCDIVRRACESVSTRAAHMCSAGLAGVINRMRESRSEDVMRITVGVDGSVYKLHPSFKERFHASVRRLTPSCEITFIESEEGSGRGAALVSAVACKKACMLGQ
# T1 sequence (Q14397 whole entry, looked up): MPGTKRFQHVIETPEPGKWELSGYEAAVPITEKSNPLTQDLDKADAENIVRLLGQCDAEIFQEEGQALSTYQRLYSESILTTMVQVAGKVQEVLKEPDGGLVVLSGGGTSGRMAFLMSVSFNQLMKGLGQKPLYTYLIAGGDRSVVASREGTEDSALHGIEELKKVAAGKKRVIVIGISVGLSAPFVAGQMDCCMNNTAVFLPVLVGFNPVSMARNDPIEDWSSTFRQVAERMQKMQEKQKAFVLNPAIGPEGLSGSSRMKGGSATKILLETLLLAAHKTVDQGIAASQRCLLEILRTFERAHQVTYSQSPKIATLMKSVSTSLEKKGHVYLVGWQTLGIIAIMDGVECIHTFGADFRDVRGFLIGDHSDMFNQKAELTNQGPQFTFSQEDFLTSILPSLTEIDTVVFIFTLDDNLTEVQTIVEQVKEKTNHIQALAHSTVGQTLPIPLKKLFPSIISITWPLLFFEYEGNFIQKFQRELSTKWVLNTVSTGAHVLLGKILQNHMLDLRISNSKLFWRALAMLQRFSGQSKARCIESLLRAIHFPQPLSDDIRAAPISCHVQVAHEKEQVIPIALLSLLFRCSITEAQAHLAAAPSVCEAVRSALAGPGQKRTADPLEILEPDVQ
compound,measurement,setting,value
CN1Cc2c(N)cccc2C(c2ccccc2)C1 (configuration not stated),outcome,[1],inactive
same,outcome,[2],inactive
CN(NC(=O)CC(=O)NN(C)C(=S)c1ccccc1)C(=S)c1ccccc1,remaining parasite growth % (stronger effect = lower value),[3],2.19% [at 57.5 µM]
same,"activity, percent of control",[4],4.04% [at 57.5 µM]
same,"remaining proliferation (% of control), lower = more inhibition",[5],5.46%
CCCCC/C=C\C/C=C\CCCCCCCC(=O)O,max response,[6],0.52% (inactive)
same,max response,[7],-9.3% (inactive) and -9.38% (inactive)
same,outcome,[8],inactive
O=c1cc(C2=CC=CC3Sc4ccccc4SC23)oc(N2CCOCC2)c1 (configuration not stated),max response,[6],-19.3% (inactive)
same,remaining parasite growth % (stronger effect = lower value),[3],90.9%
same,"activity, percent of control",[4],88.7%
same,"remaining proliferation (% of control), lower = more inhibition",[5],76.5%
CC1=CCC(C(C)(C)O)CC1 (configuration not stated),max response,[6],-0.0478% (inactive)
same,max response,[7],-13.3% (inactive)
same,outcome,[8],inactive
CC(O)CO (configuration not stated),max response,[6],5.22% (inactive)
same,max response,[7],4.22% (inactive) and 2.43% (inactive)
same,outcome,[8],inactive
COC(=O)C1=C(C)NC(C)=C(C(=O)OCCCN2CCC(c3ccccc3)(c3ccccc3)CC2)[C@H]1c1cccc([N+](=O)[O-])c1,Potency,[6],14.8 µM (active)
same,remaining parasite growth % (stronger effect = lower value),[3],-1.45%
same,"activity, percent of control",[4],-0.102%
same,"remaining proliferation (% of control), lower = more inhibition",[5],-0.517%
CC1=C2[C@@H]([C@H](C)CC[C@H]2/C=C(\C)C(=O)O)[C@H](O)C1,max response,[7],-12% (inactive)
same,outcome,[8],inactive
CNC1CCN(C(Cc2cccc(-c3ccncc3)c2)C(=O)c2sc3c(F)ccc(F)c3c2Cl)CC1 (configuration not stated),Potency,[6],9.35 µM (active)
same,remaining parasite growth % (stronger effect = lower value),[3],0.218%
same,"activity, percent of control",[4],0.386%
same,"remaining proliferation (% of control), lower = more inhibition",[5],-0.323%
O=C(O)CN(CCN(CC(=O)O)CC(=O)O)CC(=O)O,max response,[7],-9.23% (inactive) and -6.76% (inactive)
same,outcome,[8],inactive
CC(C)=O,max response,[6],-8.02% (inactive)
same,max response,[7],-4.51% (inactive)
same,outcome,[8],inactive
O=C(O)CC/C=C\CC[C@H]1[C@@H](N2CCCCC2)[C@@H](O)C[C@@H]1OCc1ccc(-c2ccccc2)cc1,max response,[6],3.93% (inactive)
same,remaining parasite growth % (stronger effect = lower value),[3],58.6%
same,"activity, percent of control",[4],86.9%
same,"remaining proliferation (% of control), lower = more inhibition",[5],76.1%
